From article PMC4552634, “A New Set of Chemical Starting Points with Plasmodium falciparum Transmission-Blocking Potential for Antimalarial Drug Discovery” (PLoS ONE, 2015)
Like-named read-outs stand apart in the source and are kept apart here. Hit rate of the full screen: of about 13,000 compounds, about 3,200 (25%) showed an effect of 50% or more. The list shows a part of the results.

Test system: P. falciparum stage V gametocytes
Design: BacTiter-Glo ATP luminescence viability of purified stage V gametocytes in 384-well plates, per cent inhibition versus DMSO
Conditions: 48 h, 5 µM, inhibitor

Row | Structure (SMILES) | % Inhibition [%] | % Inhibition (% Inhibition) [%]
1 | O=C(O)c1cccc2c(-c3ccncc3)cccc12 [TCMDC-139219] | 9.999 | 
2 | CCN1CCC(NCc2ccc(-c3ccc(Cl)cc3)cc2)CC1 [TCMDC-141354] | 41.97 | 
3 | Cc1nc(-c2cccc(Nc3nccc(NCC(O)c4ccccc4)n3)c2)cs1 (stereo not drawn) [TCMDC-136565] | 4.289 | 
4 | Cc1cc(F)ccc1-c1nc(NCCCNCCc2ccccc2)nc2c1ccc(=O)n2-c1c(F)cccc1F [TCMDC-141804] | 83.84 | 
5 | COc1ccc(N2CCN(CCCCNC(=O)c3ccc(NC(=O)c4ccc(OC(F)(F)F)cc4)cc3)CC2)c(OC)c1 [TCMDC-138149] | -10.77 | 
6 | CCCNCc1ccc(-c2ccc(CN(CCOC)C(=O)c3ccccc3)cc2)nc1 [TCMDC-141540] | 44.11 | 
7 | CN(C)C(=O)n1cnc(S(=O)(=O)N(C)c2ccc(Cl)cc2)n1 [TCMDC-134395] | 5.684 | 
8 | CC1CN=C(c2cccc(NC(=O)Nc3cccc(C4=NCC(C)N4)c3)c2)N1 (stereo not drawn) [TCMDC-137194] | 7.217 | 
9 | Cn1c(=O)c2nc(-c3ccc(Cl)cc3)nnc2n(CCCC#N)c1=O [TCMDC-138537] | 18.59 | 
10 | O=C(NC1CC1)C1CCN(Cc2cc3ccccc3n2Cc2ccc(Cl)cc2)CC1 [TCMDC-125065] | 41.24 | 
11 | CCCCCCC(C)c1cc(O)c2c(c1)OC(C)(C)C=C2c1ccncc1 (stereo not drawn) [TCMDC-131636] | -3.085 | 
12 | COc1ccccc1CCNc1nc(C)cc(N[C@@H](Cc2ccccc2)C(=O)NCCc2ccccc2)n1 [TCMDC-134803] | 83.15 | 
13 | COc1ccc(S(=O)(=O)N2CCCc3ccc(Br)cc32)cc1N1CCN(C(=O)C(Cl)(Cl)Cl)CC1 [TCMDC-139339] | 22.46 | 
14 | Cc1cccc2nc(-c3cccc(-c4ccc(CN5CCC(C(N)=O)CC5)cc4)c3)[nH]c12.O=C(O)C(F)(F)F [TCMDC-132697] | 21.78 | 
15 | Cc1ccc2c(NN=Cc3cccc(F)c3)cc(C)nc2c1 [TCMDC-142067] | 59.3 | 
16 | CCC(C)NS(=O)(=O)c1ccc2nc(Nc3cccc(SC)c3)n(C(C)C(C)C)c2c1 (stereo not drawn) [TCMDC-136237] | -59.9 | 
17 | CN(C)CCN(Cc1ccccc1-c1ccc(CNCCc2ccccc2)cc1)C(=O)NC1CCCCC1 [TCMDC-140626] | 107.8 | 
18 | NC(=O)c1ccc(C(=O)Nc2cccc(-c3csc(-c4nc5ccccc5[nH]4)c3)c2)cc1 [TCMDC-132400] | -14.2 | 
19 | CCCNCc1ccc(-c2ccc(CN(CCOC)C(=O)[C@H]3CCCO3)cc2)nc1 [TCMDC-141530] | 80.98 | 
20 | COc1ccc(N2CCN(CCCCNC(=O)c3ccc(NC(=O)c4ccc(Cl)cc4)cc3)CC2)c(C)c1 [TCMDC-138431] | -16.53 | 
21 | Cc1cccc2[nH]c(-c3ccc(-c4cccc(CNCCCNS(C)(=O)=O)c4)cc3)nc12 [TCMDC-133082] | -3.877 | 
22 | CCOc1ccccc1CCNCC1CCN(CC2CCCCC2)CC1 [TCMDC-141347] | 95.36 | 
23 | O=C1CCCN1CCCNCc1ccc(-c2ccc(-c3nc4ccc(F)cc4[nH]3)s2)cc1 [TCMDC-132756] | -11.94 | 

Row | Structure (SMILES) | % Inhibition [%] | % Inhibition (% Inhibition) [%]
24 | O=C(Nc1ccc(C(F)(F)F)cc1)c1cccc(S(=O)(=O)NC2CCN(Cc3ccccc3)C2)c1 (stereo not drawn) [TCMDC-132484] | -13.38 | 
25 | COc1cccc(CCc2ccc(O)c3c2C[C@H]2C[C@H]4[C@H](N(C)C)C(=O)C(C(N)=O)=C(O)[C@@]4(O)C(=O)C2=C3O)c1 [TCMDC-138636] | 7.419 | 
26 | N#Cc1cccc(C(=O)Nc2ccc(-c3cccc(CN4CCCC4)c3)cc2)c1 [TCMDC-132674] | 97.51 | 
27 | COc1ccc(NC(=O)Nc2nc3ccccc3s2)cc1N1CCN(C)CC1 [TCMDC-139872] | -6.741 | 
28 | COc1cc(COc2c(C)nc(N)nc2N)cc(OC)c1OC [TCMDC-131346] | 7.837 | 
29 | COc1cccc(-c2nn(C)c3sc(C(=O)NCCN(C)Cc4ccccc4)cc23)c1 [TCMDC-123583] | -8.796 | 
30 | Cc1ccc(Nc2nc(-c3ccccn3)cs2)nc1 [TCMDC-125854] | 98.08 | 
31 | O=C(/C=C/c1ccc(Cl)c(Cl)c1)NCCCCCN1CCCN(C(=O)Nc2ccc([N+](=O)[O-])cc2)CC1 [TCMDC-135754] | -58.55 | 
32 | O=S(=O)(c1ccc2cc[nH]c2c1)N1CCC[C@@H]1CCN1CCC(c2c[nH]c3cnccc23)CC1 [TCMDC-141158] | 68.56 | 
33 | CC(C)CN1CCN(c2nc(C#N)c3c(c2C(=S)NC2CCCCC2)CC(C)(C)OC3)CC1 [TCMDC-124173] | 83.9 | 
34 | NC(N)=NC(=O)Nc1ccc([N+](=O)[O-])c(Cl)c1 [TCMDC-137468] | -7.379 | 
35 | COC(=O)c1ccc(CC(C)NCC(O)c2cccc(Oc3cccc(C(F)(F)F)c3)c2)cc1 (stereo not drawn) [TCMDC-131489] | 30.29 | 
36 | OCCN1CCN(Cc2ccc(-c3ccc(-c4nc5ccc(F)cc5[nH]4)cc3)cc2)CC1 [TCMDC-133030] | -14.7 | 
37 | CC[C@H]1CN2CC[C@H]1C[C@H]2[C@H](O)c1ccnc2ccc(OC)cc12 [TCMDC-123485] | -3.295 | 
38 | CC(=O)Nc1csc(-c2cnc(/C=C(\C)C[C@@H]3OC[C@H](C[C@@H]4O[C@H]4[C@@H](C)[C@H](C)O)[C@@H](O)[C@H]3O)o2)c1 [TCMDC-131575] | 0.669 | 
39 | COc1ccc(C2=[N+]([O-])c3ccccc3C2=O)cc1 [TCMDC-123940] | -13.17 | 
40 | CCCCn1c(=N)c(C(=O)NCc2cccnc2)cc2c(=O)n3cccc(C)c3nc21 [TCMDC-124382] | 12.6 | 
41 | CC(Oc1ccc(Cl)cc1Cl)c1nc(-c2ccc(NC(=O)c3ccco3)cc2)no1 (stereo not drawn) [TCMDC-124355] | -1.611 | 
42 | Cc1noc(C)c1-c1cccc(CNCc2cccc(-c3ccc(-c4nc5ccccc5[nH]4)s3)c2)c1.O=C(O)C(F)(F)F [TCMDC-133048] | 14.32 | 
43 | CN1CCN(Cc2cccc(-c3ccc4c(Nc5cc(O)c(Cl)cc5F)ccnc4c3)c2)CC1 [TCMDC-138430] | 33.23 | 
44 | CC(=NN=C(N)N)c1ccc2ccc3ccccc3c2c1 [TCMDC-137667] | 76.83 | 
45 | Nc1nc(N)c2c(ccc3nn(Cc4ccccc4)cc32)n1 [TCMDC-137757] | -1.825 | 
46 | CC(C)COc1ccc(Cl)cc1Cc1nc(-c2nc3ccc(CN4CCCC4)cc3[nH]2)co1 [TCMDC-136810] | -7.137 | 

Row | Structure (SMILES) | % Inhibition [%] | % Inhibition (% Inhibition) [%]
47 | Oc1ccc(CCNCCCCCCNCCc2ccc(Cl)c3ccccc23)cc1O [TCMDC-131271] | 123.4 | 
48 | CC1(C)C(N(O)C(=O)Nc2ccc(Cl)c(Cl)c2)N(c2ccc(Cl)c(Cl)c2)C(=O)N1CCc1ccccc1 (stereo not drawn) [TCMDC-125555] | -2.423 | 
49 | O[C@H](c1cc(C(F)(F)F)nc2c(C(F)(F)F)cccc12)[C@@H]1CCCCN1 [TCMDC-123920] | 23.74 | 
50 | COCC(C)n1c(SCC(=O)Nc2cc(C(F)(F)F)ccc2Cl)nc2ccccc2c1=O (stereo not drawn) [TCMDC-125436] | 2.32 | 
51 | CCCCCCCCOc1c(OCC)cc(Cc2cnc(N)nc2N)cc1OCC [TCMDC-137175] | -7.172 | 
52 | COc1ccc(CN2CCCN(Cc3cccc(C(=O)Nc4ccc(C)c(F)c4)c3)CC2)cc1 [TCMDC-135960] | -17.45 | 
53 | COc1ccc2nccc([C@@H](O)CN3CCC(NCc4cc5c(F)ccc(F)c5[nH]4)CC3)c2n1 [TCMDC-140749] | 33.6 | 
54 | COc1ccc(CNC(=O)c2cnc3c(O)cccc3c2Nc2cccc(NC(=O)c3ccc(F)cc3)c2)cc1.O=C(O)C(F)(F)F [TCMDC-139605] | 78.77 | 
55 | O=C(Nc1ccc(Cn2ncc(N3CCCNCC3)c(Cl)c2=O)cc1)Nc1ccc(-c2ccccc2)cc1 [TCMDC-141927] |  | -25.81
56 | CCOC(=O)c1ccc(Nc2cc(Nc3ccc(C(=O)OCC)cc3)nc(C)n2)cc1 [TCMDC-125781] | 36.3 | 
57 | CCCCN(C)CC#Cc1ccc2[nH]c(C)c(Cl)c(=O)c2c1 [TCMDC-136185] | 85.15 | 
58 | O=C(NCCCCCN1CCC(c2c[nH]c3ccccc23)CC1)c1ccc(-c2ccccc2)nc1 [TCMDC-139157] | -73.03 | 
59 | O=C(NCCc1ccc(Cl)c(Cl)c1)C1CCCN(C(=O)c2ccc(O)c(-c3ccc(Cl)c(Cl)c3)c2)C1 (stereo not drawn) [TCMDC-140892] | -3.917 | 
60 | COc1ccc2ncc(Cl)c([C@@H](O)CN3CCC(NCc4cc5c(cn4)OCCO5)CC3)c2c1 [TCMDC-135470] | 13.81 | 
61 | CCOc1ccc2c(c1)OC(c1ccccc1)(C(F)(F)F)NC2=O (stereo not drawn) [TCMDC-123632] | 18.25 | 
62 | O=c1cc(NCCC(CNCCc2ccccc2)NCc2cc(Br)cc(Br)c2)[nH]c2ccccc12 (stereo not drawn) [TCMDC-140344] | 98.47 | 
63 | COc1ccccc1CCNC(=O)c1cnc(N2CCN(c3ccncc3)CC2)c(Cl)c1 [TCMDC-134595] | 89.83 | 
64 | Cc1cnn(-c2cccc(C(=O)NC3CCC(CCN4CCc5ccc(C#N)cc5CC4)CC3)c2)c1 (stereo not drawn) [TCMDC-139818] | -20.34 | 
65 | COc1cc2c(c(OC)c1[N+](=O)[O-])C=CC1(O2)N(C)c2ccc([N+](=O)[O-])cc2C1(C)C (stereo not drawn) [TCMDC-124133] | 52.65 | 
66 | N#Cc1cccc(C(=O)NC2CCN(c3ccnc(Nc4ccc(F)cc4)n3)C2)c1 (stereo not drawn) [TCMDC-133593] | 17.79 | 
67 | CN(C(=O)Cc1ccc(Cl)c(Cl)c1)C1CCN(CCCCCNC(=O)/C=C/c2ccc(Cl)c(Cl)c2)CC1 [TCMDC-139986] | -22.66 | 
68 | COc1cccc(CNC[C@@H](O)[C@H](Cc2ccccc2)NC(=O)c2cc(NC(C)C)cc(N3CCCCS3(=O)=O)c2)c1 [TCMDC-135205] | 28.03 | 
69 | COc1ccccc1CNC(=O)c1cc(OC)c(OC)cc1NC(=O)c1cccs1 [TCMDC-125022] | 22.04 | 
